# This is a sample that favours compounds with a hit; in the whole collection about 19% have one here.
# Cycloheximide cs: counter-screen hit for Shiga toxin inhibitors, cycloheximide; cell reporter, cycloheximide protein synthesis inhibition counterscreen; max response, %; 12% of 300,000 active; in the data active means max response mostly above about 13%, no sharp cut-off; inactive means mostly below about 14%; further: read at 38.3 µM for the half of the compounds with a filed dose
# MARV entry inh: Marburg virus entry inhibition | Marburg virus pseudotyped entry inhibition, cell reporter | Potency, µM (top dose mostly 37.8 µM), hits mostly inhibitors | 1.8% of 300,000 active | AID 540276; calls by dose curve; tested in HEK293 cells
# Shiga inhibitor: blocks Shiga toxin action in Vero cells; Vero cells, Shiga toxin protein synthesis inhibition reporter; inhibition, % at 38.7 µM; 9.2% of 290,000 active; AID 2315; in the data active means inhibition mostly above about 28%, no sharp cut-off; inactive means mostly below about 43%
# Pf growth 48h: inhibits P. falciparum growth in the first generation, 48 h | P. falciparum luciferase growth in erythrocytes, 48 h | Potency, µM (highest dose often 28.7 µM), usual class: inhibitors | 5.9% of 310,000 active
#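 Here the parasites carry a stable luciferase gene and grow inside erythrocytes in Albumax-based RPMI medium with compound for one erythrocytic cycle. Activity is scored as loss of luminescent signal.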
# Pf growth 96h: inhibits malaria parasite growth, 96 h; Potency, µM (series often up to 28.7 µM), most hits filed as inhibitors; P. falciparum luciferase reporter growth, 96 h; 6.9% of 320,000 active
#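 Compounds incubated with erythrocytes infected by luciferase-expressing P. falciparum (2% hematocrit, 0.05% parasitemia final) for 96 hours, 37 C in 5% CO2. Growth inhibition scored as decreased luciferase luminescence.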
# Lassa entry inh: blocks Lassa virus binding to or entry into cells; 1.2% of 300,000 active; Potency, µM (doses to about 37.9 µM), hits mostly inhibitors; Lassa virus pseudotype entry inhibition, cell reporter; calls by dose curve; tested in HEK293 cells; further: nearly all actives have a fitted effect of over 50% in size
# Numbers stand for hits; - = inactive; ? = inconclusive; . = not tested or not shown; [ ] = another dose, or the depositor's remark. Unless noted, the call rests on the fitted dose curve; in most records, active means well fitted inhibition curve with a large enough effect; inconclusive means small, poorly fitted or top-dose-only effect, or another doubt; inactive means no such curve, though single readings can be large or run the other way.
SMILES,Cycloheximide cs,MARV entry inh,Shiga inhibitor,Pf growth 48h,Pf growth 96h,Lassa entry inh
COC(=O)CN1C(=O)C(O)(c2c(C)[nH]c3ccccc23)c2ccccc21 (stereo unspecified),.,.,.,.,.,-
CSc1nc(C)cc(Nc2c(C)cc(C)cc2C)n1,.,-,.,.,.,-
CC(C)(C)c1ccc(-c2nc(NC(=O)CSc3ncnc4sc5c(c34)CCCC5)ns2)cc1,.,?,.,.,.,-
Cc1ccc2sc(C)[n+](CCO)c2c1,-,-,-,-,-,-
CN(CC(=O)Nc1cccc(F)c1)C(=O)c1cn(-c2ccccc2)nc1-c1ccccc1,-,.,-,-,?,.
Cc1nn(C)cc1CN(C)C(=O)c1sc2cccc(Cl)c2c1Cl,-,-,-,-,?,-
Cc1nnc(SCC(=O)N2c3ccccc3CC2C)[nH]c1=O (stereo unspecified),-,-,-,-,-,-
CC(=O)c1cccc(NC(=S)NNC(=O)c2ccco2)c1,21,.,-,-,?,.
COc1ccc(-c2cc(C(=O)OCC(=O)N(C)C)c3ccccc3n2)cc1,26,?,-,-,-,-
C[C@@H]1[C@H](O)C[C@@]23COC(=O)C2=CCCC3[C@@]1(C)CCC1COC(=O)C1 (stereo partly specified),.,.,.,0.0033µM,0.0026µM,.
CCOC(=O)COc1ccc(C(=O)CC)cc1OC,-,.,-,-,-,.
O=C(Cn1c(CN2CCCCC2)nc2ccccc2c1=O)NCc1ccco1,-,-,-,-,-,-
O=C(N/N=C/c1ccc2cccc(OCc3ccccc3)c2n1)c1ccc(Br)cc1,18,16µM,-,-,-,?
CCOC(=O)c1noc2ncn(CC(=O)Nc3cccc(C(F)(F)F)c3)c(=O)c12,.,.,.,.,.,-
C#CCN(C#N)c1nc(NCC)nc(NC(C)C)n1,-,-,-,-,-,-
Cc1cc(C)c(-n2c(O)c(/C=N/N3CCCCC3c3cccnc3)c(=O)[nH]c2=O)c(C)c1 (stereo unspecified),-,?,-,-,-,-
COc1cccc(-c2cc(C(=O)Nc3ccc4c(c3)OCCO4)c3ccccc3n2)c1,22.1,-,-,9.28µM,6.57µM,.
CC(C)N(C(=O)Cn1cc(S(=O)(=O)CC(=O)NCc2ccccc2)c2ccccc21)C(C)C,-,-,-,-,-,-
CCCc1nnc(NC(=O)CCC(=O)N2CCN(CCOc3ccc(C)cc3)CC2)s1,-,?,-,10µM,?,-
CC1Cc2cc(/C(O)=C3/C(=O)C(=O)N(CCCn4ccnc4)C3c3ccncc3)ccc2O1 (stereo unspecified),-,-,-,-,-,-
COC(=O)c1nc(NC(=S)NC(=O)c2cccs2)sc1C,22.8,?,51.1,-,?,-
Cn1c(SCC(=O)Nc2nccs2)nnc1-c1ccncc1,-,-,-,-,-,-
Cc1oc(C(C)(C)C)cc1C(=O)NC(Cc1ccccc1)C(=O)O (stereo unspecified),-,?,-,-,?,?
Nc1ccccc1Nc1cc(-c2ccccc2)nn1-c1ccccc1,18,-,-,-,?,-
CNC(=O)c1nnsc1S(=O)(=O)c1ccc(Cl)cc1,-,2.82µM,-,?,?,?
SMILES,Cycloheximide cs,MARV entry inh,Shiga inhibitor,Pf growth 48h,Pf growth 96h,Lassa entry inh
Cc1ccc(S(=O)(=O)Oc2ccccc2C=C2C(=O)N(C)C(=O)N(C)C2=O)cc1,-,?,-,-,12µM,-
CCN(CC)CCCn1c(=S)[nH]c2cc(OC)c(OC)cc2c1=O,-,?,-,-,.,-
O=C(NCCc1csc(-c2cccnc2)n1)c1ccco1,-,.,-,.,-,.
O=C(N1CCOCC1)N1CCN(c2ccc(F)cc2)CC1,-,-,-,.,-,-
CCOC(=O)N1CCN(C(=O)CN(C2CCCCC2)S(=O)(=O)c2ccc(C)cc2)CC1,-,-,-,10µM,-,?
CCOc1ccccc1C(=O)NCC(=O)N(C)Cc1ccccc1C,-,.,-,10µM,13µM,.
CNS(=O)(=O)c1cccc(C(=O)OCC(=O)c2cc(C)n(-c3ccc4c(c3)OCO4)c2C)c1,36.1,-,-,.,5.22µM,-
N#CC1=C(N)Oc2c(c(=O)oc3ccccc23)C1c1cccnc1 (stereo unspecified),-,-,-,-,?,-
O=C(CSc1ncn(-c2ccccc2)n1)c1cccs1,64,?,88,-,.,-
C[C@@H](CN1C2=NC[C@H](Cc3ccc(O)cc3)N2C[C@H]1Cc1ccc(O)cc1)NC(=O)CCC1CCCCC1,-,.,-,7.4µM,1.7µM,.
CCOC(=O)CSc1nc2ccccc2n2c(C)nnc12,-,-,-,-,-,?
CC(C)(C)c1ccc(/C=N/NC(=S)Nc2cccnc2)cc1,16.2,.,-,?,?,.
Cc1ccc(-n2ncc3c(=O)n(CC(=O)N(C)C)cnc32)cc1,-,.,-,-,?,.
COc1cccc(NC(=O)CSc2nc(O)c(C)c(=O)n2-c2ccc(C)cc2)c1,-,-,-,-,10µM,-
CCOC(=O)c1ccc(CSc2ncn[nH]2)o1,-,-,-,-,.,-
CC(=O)NCCc1nc2cc(NC(=O)c3ccccc3Cl)ccc2n1C,17,-,-,-,-,?
CCOC(=O)c1cccc(C(=O)OCC)n1,-,-,-,-,-,-
O=S(=O)(c1ccccc1)N1N=C(c2cccs2)CC1c1ccc(F)cc1 (stereo unspecified),-,-,-,?,9.3µM,?
CCOc1ccccc1OCCCC(=O)Nc1sccc1C(N)=O,-,?,-,12µM,?,-
COc1cc2ccccc2cc1C(=O)N(CCN(C)C)c1nc2ccc(Br)cc2s1,-,.,-,?,?,.
CCN(C(=O)COC(=O)c1cc(-c2ccc3cc(OC)ccc3c2)nc2ccccc12)C1CCS(=O)(=O)C1 (stereo unspecified),30,-,43,-,-,-
Cc1nn(Cc2ccc(C(=O)N3c4ccc(F)cc4CCC3C)o2)c(C)c1Br (stereo unspecified),-,?,-,.,13µM,-
Cc1nc(N)sc1-c1csc(Nc2cccc(C(=O)O)c2)n1,-,.,-,-,-,.
O=C(NC(NC(=O)c1ccccc1)C(=O)c1ccccc1)c1ccccc1,-,-,-,-,2.3µM,-
N#Cc1ccc(NC(=O)Cn2c3[n+](c4ccc(C(F)(F)F)cc42)CCCCC3)cc1,-,-,-,12µM,4.7µM,?
SMILES,Cycloheximide cs,MARV entry inh,Shiga inhibitor,Pf growth 48h,Pf growth 96h,Lassa entry inh
O=C(Nc1cccc(-c2nc3ccccc3[nH]2)c1)c1ccccn1,-,-,-,-,-,-
COCCCn1c(=NC(=O)c2ccccc2)c(C#N)cc2c(=O)n3cccc(C)c3nc21,-,?,-,2.9µM,?,-
CCCN(CC1CCCO1)C(=O)c1cc(COc2ccc(F)cc2F)on1 (stereo unspecified),-,-,-,-,12µM,?
NC(=O)C(C(=O)/C=C/c1ccc(Cl)cc1)=C1SCCS1,15,.,-,?,8.3µM,.
Cc1ccc(-n2nc(C(=O)NC(C)C)c(=O)n(C)c2=O)cc1,.,.,.,.,.,-
C#CCNC(=O)C1=C[C@H](c2csc3ccccc23)C[C@H](OCc2ccc(CO)cc2)O1,-,.,-,?,?,.
Cc1ccc(CSCC(=O)N(C)CC(=O)Nc2c(Cl)cccc2Cl)cc1,.,-,.,10µM,?,-
O=C(CC(Nc1ccc(F)cc1)C(=O)OCC(=O)c1cccs1)c1ccccc1 (stereo unspecified),16,?,-,-,-,-

# Screens (PubChem)
